Experimental findings from paper PMC12820563, “FoxP3 forms a head-to-head dimer in vivo and stabilizes its multimerization on adjacent microsatellites” are described below.

Whole data set: some 16,000 sequences, median “rpm ratio (pull-down/input)” near 0.94, cut for the highest 2% near 1.7. The sample holds the highest values, similar sequences and a random draw of the others, so the mix is not that of the screen.

The target of the test is T1, MBP-FoxP1dN (Mus musculus, UniProt P58462 326-579).
T1 sequence: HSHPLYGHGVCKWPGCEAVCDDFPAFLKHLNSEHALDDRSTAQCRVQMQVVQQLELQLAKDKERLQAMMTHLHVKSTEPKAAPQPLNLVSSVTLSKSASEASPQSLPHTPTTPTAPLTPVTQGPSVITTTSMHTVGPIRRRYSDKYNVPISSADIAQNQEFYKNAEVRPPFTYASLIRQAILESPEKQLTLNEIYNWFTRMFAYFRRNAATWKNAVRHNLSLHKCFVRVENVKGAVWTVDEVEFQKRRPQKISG
Briefly: PD-seq (MBP pull-down with sequencing); 20 mM Tris-HCl pH 7.5, 100 mM NaCl, 1.5 mM MgCl2, 0.4 uM protein, 0.1 uM dsDNA library, 30 min, room temperature, amylose pull-down; high values mean tight binding. The settings on record: protein: recombinant; tags: His6-MBP; chain copies: 2; dsDNA, one strand shown. An outline of the steps: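 Amylose resin was used to capture complexes formed during 30 min at room temperature in Tris pH 7.5 buffer with NaCl and MgCl2 between 0.4 µM His6-MBP-tagged mouse FoxP3 or FoxP1 fragment lacking the N-terminus, expressed in E. coli, and 0.1 µM Klenow-filled double-stranded degenerate DNA library. After three washes, the DNA was released with proteinase K, barcoded by PCR and sequenced on Illumina. Binding is pooled-replicate reads-per-million enrichment, pull-down over input.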
On to “GATGATTGTTCTCCCAGCTGATGAATTGATGCCATCGAGTAAACAAATTTTCCTAATCTTTCTGTTCAAGCGCCATCTAC”, for which the binding signal is 1.39 RPM ratio (pull-down/input). Next, “GATGATTGTTCTCCCAGCTGATGAATTTATATGATCGAGTAAACAAATTTTCCTAATCTTTCTGTTCAAGCGCCATCTAC”: 1.14 RPM ratio (pull-down/input); “GATGATTGTTCTCCCAGCTGATGAATTCCTAACATCGAGTAAACAAATTTTCCTAATCTTTCTGTTCAAGCGCCATCTAC”: 1.04 RPM ratio (pull-down/input); “GATGATTGTTCTCCCAGCTGATGAATTAACGAAGTCGAGTAAACAAATTTTCCTAATCTTTCTGTTCAAGCGCCATCTAC”: 0.89 RPM ratio (pull-down/input).

“GATGATTGTTCTCCCAGCTGATGAATTTGATAGCTCGAGTAAACAAATTTTCCTAATCTTTCTGTTCAAGCGCCATCTAC”: the binding signal is 0.868 RPM ratio (pull-down/input). Take “GATGATTGTTCTCCCAGCTGATGAATTATTCTTGTCGAGTAAACAAATTTTCCTAATCTTTCTGTTCAAGCGCCATCTAC”: the binding signal was 1.16 RPM ratio (pull-down/input). Next, “GATGATTGTTCTCCCAGCTGATGAATTGAGTTCGTCGAGTAAACAAATTTTCCTAATCTTTCTGTTCAAGCGCCATCTAC”: 0.82 RPM ratio (pull-down/input); “GATGATTGTTCTCCCAGCTGATGAATTAAGTTGATCGAGTAAACAAATTTTCCTAATCTTTCTGTTCAAGCGCCATCTAC”: 1.17 RPM ratio (pull-down/input). Regarding “GATGATTGTTCTCCCAGCTGATGAATTGTTTGGGTCGAGTAAACAAATTTTCCTAATCTTTCTGTTCAAGCGCCATCTAC”, the binding signal was 1.79 RPM ratio (pull-down/input). For “GATGATTGTTCTCCCAGCTGATGAATTACGTAAGTCGAGTAAACAAATTTTCCTAATCTTTCTGTTCAAGCGCCATCTAC”, the binding signal was 1.14 RPM ratio (pull-down/input). For the sequence “GATGATTGTTCTCCCAGCTGATGAATTGTTTGTCTCGAGTAAACAAATTTTCCTAATCTTTCTGTTCAAGCGCCATCTAC”, the binding signal was 2.6 RPM ratio (pull-down/input). With “GATGATTGTTCTCCCAGCTGATGAATTTACGATCTCGAGTAAACAAATTTTCCTAATCTTTCTGTTCAAGCGCCATCTAC”, the binding signal is 1.15 RPM ratio (pull-down/input).

For “GATGATTGTTCTCCCAGCTGATGAATTGACATCCTCGAGTAAACAAATTTTCCTAATCTTTCTGTTCAAGCGCCATCTAC”, the binding signal was 1.19 RPM ratio (pull-down/input). With “GATGATTGTTCTCCCAGCTGATGAATTTGATTTATCGAGTAAACAAATTTTCCTAATCTTTCTGTTCAAGCGCCATCTAC”, the binding signal is 1.23 RPM ratio (pull-down/input). Next, “GATGATTGTTCTCCCAGCTGATGAATTTTTTTTGTCGAGTAAACAAATTTTCCTAATCTTTCTGTTCAAGCGCCATCTAC”: 0.87 RPM ratio (pull-down/input); “GATGATTGTTCTCCCAGCTGATGAATTATTGACATCGAGTAAACAAATTTTCCTAATCTTTCTGTTCAAGCGCCATCTAC”: 2 RPM ratio (pull-down/input); “GATGATTGTTCTCCCAGCTGATGAATTTCTGCAATCGAGTAAACAAATTTTCCTAATCTTTCTGTTCAAGCGCCATCTAC”: 1.1 RPM ratio (pull-down/input). Regarding “GATGATTGTTCTCCCAGCTGATGAATTTGTTTCATCGAGTAAACAAATTTTCCTAATCTTTCTGTTCAAGCGCCATCTAC”, the binding signal is 1.33 RPM ratio (pull-down/input). Consider “GATGATTGTTCTCCCAGCTGATGAATTATTTACTTCGAGTAAACAAATTTTCCTAATCTTTCTGTTCAAGCGCCATCTAC”, for which the binding signal is 2.15 RPM ratio (pull-down/input). The value for “GATGATTGTTCTCCCAGCTGATGAATTCCCTGTTTCGAGTAAACAAATTTTCCTAATCTTTCTGTTCAAGCGCCATCTAC” was 0.907 RPM ratio (pull-down/input).
